Screens (PubChem)
D2 ag-1 – agonists of human D2 dopamine receptor (beta-arrestin); P14416; DiscoveRx PathHunter D2 beta-arrestin, luminescence, 90 min; 100% = 57 uM dopamine signal; activation, % (test concentration not listed); actives 0.084% (n = 360,000); AID 624465; in the data active means activation above about 40%; inconclusive means between about 15% and that limit
Target sequence (P14416 whole entry, looked up): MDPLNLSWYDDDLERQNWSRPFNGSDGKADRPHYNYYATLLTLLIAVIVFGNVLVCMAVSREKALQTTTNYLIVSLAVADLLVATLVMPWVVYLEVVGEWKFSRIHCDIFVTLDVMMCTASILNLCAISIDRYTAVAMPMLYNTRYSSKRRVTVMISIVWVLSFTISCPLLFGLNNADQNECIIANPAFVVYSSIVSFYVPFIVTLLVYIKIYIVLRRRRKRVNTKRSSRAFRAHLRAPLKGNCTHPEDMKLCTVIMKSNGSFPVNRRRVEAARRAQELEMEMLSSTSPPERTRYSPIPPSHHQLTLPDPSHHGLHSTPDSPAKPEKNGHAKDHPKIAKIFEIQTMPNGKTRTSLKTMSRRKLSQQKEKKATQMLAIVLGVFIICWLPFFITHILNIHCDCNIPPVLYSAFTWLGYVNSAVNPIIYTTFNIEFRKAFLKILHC
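Agonist mode: compounds alone added to overnight-plated D2 PathHunter cells for 90 min at 37 C, with 57 uM final dopamine (EC100) defining full response. Beta-arrestin recruitment detected by chemiluminescent reagent, read after 1 h at ambient temperature.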
D2 PAM-1 – positive allosteric modulators of human D2 dopamine receptor | AID 624464 | DiscoveRx D2 beta-arrestin cells, luminescence, 90 min; 100% = 57 uM dopamine signal | actives 0.23% (n = 360,000) | potentiation, % (test concentration not listed); in the data active means potentiation above about 50%; inconclusive means mostly about 30% to 49%
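D2 cells co-treated with compound plus 50 nM dopamine (EC20) for 90 min at 37 deg C to detect potentiation. Beta-arrestin recruitment was read as enzyme-fragment luminescence after 1 h at ambient temperature. Full response was set by 57 uM dopamine.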
D2 PAM-2 – positively modulates the human D2 dopamine receptor allosterically; actives 0.34% (n = 340,000); HEK293 T-REx D2, calcium flux, EC20 dopamine potentiation; AID 485347; P14416; potentiation, % at 10 µM;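 active means potentiation over 3 SD above the plate norm, cut at about 30% in these data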
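Potentiation of an EC20 dopamine calcium response measured kinetically over 180 s, after a preceding 180 s compound-only read flagging agonists. Cells: inducible Hek293 Trex D2 line, 4000/well, cultured overnight at 30 C before dye loading.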
D2 ag-2 – agonists of human D2 dopamine receptor. AID 485358. HEK293 T-REx D2 cells, calcium flux agonist mode. actives 0.53% (n = 340,000). activation, % at 2 µM;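 active means activation over 3 SD above normal in the single-dose calcium agonist read, cut at about 30% in these data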
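Agonism scored from kinetic calcium signal (1 read/sec, 180 s) following compound pin transfer, after a 10 s baseline. Cells: HEK293 Trex line expressing inducible D2 receptor coupled to calcium, dye-loaded after overnight culture at 30 C.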
D2 antag – D2 dopamine receptor (human) antagonism | inhibition, % at 10 µM | actives 2% (n = 340,000) | HEK293 TREx D2 cells, calcium flux, dopamine EC80 | AID 485344; in the data active means inhibition above about 30%; inactive means below that, where a call was filed
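Inhibition of EC80 dopamine-driven calcium flux, recorded kinetically, defines activity here; cells are a tetracycline-induced HEK293 T-REx line expressing force-coupled D2.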
Numbers stand for hits; – = inactive; ? = inconclusive; · = no result shown. An excerpt weighted towards active compounds, which were near 2.4% of everything screened.

SMILES	D2 ag-1	D2 PAM-1	D2 PAM-2	D2 ag-2	D2 antag
COc1ccc(C(=O)NNC(=O)c2ccc(C(C)(C)C)cc2)cc1	–	–	·	–	–
O=C(Nc1ccc(NC(=O)C2CC2)nc1)c1cccnc1	–	–	–	–	38
Cc1ccc(NS(=O)(=O)c2ccc3c(c2)CCC(=O)N3)cc1	–	–	–	–	64.5
COc1ccc2nc(SC)c(C#N)cc2c1	–	–	–	–	55
Cn1cc(CN2CCN(c3ccc(Cl)cn3)CC2)c(-c2ccccc2F)n1	–	–	–	–	–
COc1ccc(/C(C)=N/Nc2nccnc2Cl)cc1	–	–	–	–	36
NC(=O)CSc1nc2ccccc2c(=O)n1-c1ccccc1	–	–	–	–	41.1
Cc1ccc(NC(=O)C2CCCN(c3nnc(C)c4c(C)n(-c5ccccc5)nc34)C2)c(Cl)c1 (stereo not given)	·	·	–	–	·
COc1ccc(C2=NS(=O)(=O)N(C)C(C(=O)Nc3ccc4c(c3)OCO4)=C2)cc1	–	–	–	–	64.2
NC(=O)c1nn(CC(=O)Nc2cccc(S(=O)(=O)N3CCCCCC3)c2)c(=O)c2ccccc12	–	–	–	–	–
CCCCNC(=O)C(CC)Sc1nnc(-c2ccc(F)cc2)c(-c2ccc(F)cc2)n1 (stereo not given)	·	·	–	–	·
CCOC(=O)c1c(C)[nH]c(C(=O)OCc2ccccc2)c1C	–	–	–	–	–
CC1=Nc2ccccc2/C1=C\c1sc(Nc2ccc(C)cc2)nc1O	–	–	–	–	61
COc1ccccc1Nc1sc(C(=O)c2ccc3c(c2)OCO3)c(N)c1S(=O)(=O)c1ccccc1	·	·	–	–	·
COc1ccc(C(CNC(=O)C(CCSC)NC(=O)c2ccccc2Cl)N2CCCCC2)cc1 (stereo not given)	–	–	–	–	41
c1ccc(COc2ccc(OCCCCN3CCCC3)cc2)cc1	–	–	–	–	–
CCOC(=O)N1CCN(CC(O)COc2ccc(C(C)C)c(C)c2)CC1 (stereo not given)	–	–	–	31	–
COc1ccc(COC(=O)NC2CCN(S(=O)(=O)c3ccc(OC)cc3)CC2)cc1	–	–	–	–	–
CC1=C(/C=C/C(C)=C/C=C/C(C)=C\C(=O)O)C(C)(C)CCC1	–	–	·	·	·
COC(=O)CN1C(=O)C(C)(C)c2cc(S(=O)(=O)Nc3ccc(C(C)C)cc3)ccc21	·	·	–	–	·
Cc1ccccc1/C=C\c1nc2ccccc2c(=O)[nH]1	–	–	–	–	33
Cc1oc(-c2ccccc2F)nc1CS(=O)(=O)CC(=O)NCCCN1CC(C)CC(C)C1 (stereo not given)	–	–	–	–	47.8
CCCC(=O)Nc1nc(C(=O)OCC)cs1	–	–	–	–	–
CCOC(=O)c1ccc(N=C2SC(C(=O)Nc3ccccc3)CC(=O)N2C)cc1 (stereo not given)	·	·	–	–	·
O=Nc1c(O)c2ccccc2c2ccccc12	–	67	·	·	·
SMILES	D2 ag-1	D2 PAM-1	D2 PAM-2	D2 ag-2	D2 antag
COc1ccc(C(CNC(=O)c2cccc(N(C)C)c2)N2CCCC2)cc1 (stereo not given)	–	–	–	–	47
CCOC(=O)c1c(S(=O)(=O)NCC2CCN(CCc3cccs3)CC2)c(C)n(C)c1C	–	–	–	–	43
OC(COc1ccccc1)CN1CCN(c2ccccc2)CC1 (stereo not given)	–	–	·	·	·
CC(C)(C)OC(=O)N1CCC(c2c(C(=O)N3CCCCC3)cnn2-c2ccccc2Cl)CC1	·	·	–	–	·
COC(=O)CN1C(=O)COc2ccc(S(=O)(=O)N3CCOCC3)cc21	–	–	–	–	46
CCC(C)NS(=O)(=O)c1ccc(OCC(=O)Nc2ccc3c(c2)OCCO3)cc1 (stereo not given)	–	–	47.8	–	–
CCOc1ccccc1OCCCNCc1ccco1	–	–	–	–	31
O=[N+]([O-])c1nn(-c2ccccc2)n(O)c1=NCCc1ccccc1	?	160.6	–	–	–
C#CCOCCOCCOCCNc1nc(N2CCN(C(=O)[C@H]([C@@H](C)CC)n3cc(CCCN=C(N)N)nn3)CC2)nc(N2CCN(C(=O)[C@H](CCCCN)n3cc(CCCC)nn3)CC2)n1	–	–	–	–	–
O=c1oc2c(CN3CCCCCC3)c(O)ccc2cc1-c1nc2ccccc2[nH]1	·	·	–	77.3	–
Cc1cc2c(cc1C)NC(c1c(C)n(C)n(-c3ccccc3)c1=O)C1=C(CC(C)(C)CC1=O)N2 (stereo not given)	–	–	–	34	–
CCOc1ccc(Cn2c(CNS(=O)(=O)c3cccs3)nc3cccnc32)cc1	·	·	–	–	·
Cc1ccc(S(=O)(=O)N2[C@@H](c3ccc(Cl)cc3)C(C(=O)O)=CC[C@H]2c2ccc(C(C)C)cc2)cc1	–	–	–	–	38.9
O=C(Cc1noc2ccccc12)NNC(=S)Nc1ccc(Cl)cc1	–	–	–	–	48
Cc1cc(=O)c2c(o1)C(=O)c1occc1C2=O	?	52	·	·	·
CCOC(=O)Cn1ncc(-c2ccccc2)c1N	–	–	–	–	57
CCN(C(=O)N(CC)c1ccccc1)c1ccccc1	–	–	–	–	43
O=C(c1c(F)c(F)c(F)c(F)c1F)N1CCN(Cc2ccc3c(c2)OCO3)CC1	–	–	·	·	·
O=C(CCCOc1ccccc1)N1CCN(C(=O)c2ccco2)CC1	–	–	–	–	–
FC(F)(F)c1cccc(N2CCN(Cc3cccnc3)CC2)c1	–	–	–	–	76
COc1ccc(-c2c(C)c3ccc(O)c(CN4CCC(C)CC4)c3oc2=O)cc1OC	·	·	–	–	·
Cc1c(O)ccc(NS(=O)(=O)c2ccccc2)c1C	–	–	–	–	–
COc1ccc(N2CCN(C(=O)CCc3c(C)nc4c(-c5ccccc5)c(C)nn4c3C)CC2)cc1	·	·	–	–	·
Cc1ccc(CCNC(=O)CCS(=O)(=O)c2cc3c(cc2C)NC(=O)CO3)cc1	–	–	–	–	43
COc1ccc(-c2nn(-c3ccccc3C)cc2CNCc2cccnc2)cc1F	–	–	–	–	39
SMILES	D2 ag-1	D2 PAM-1	D2 PAM-2	D2 ag-2	D2 antag
CCCN1CCC(=O)N([C@H](COc2ccccc2)Cc2ccccc2)CC1	–	–	–	–	39.3
CCOc1ccc(C(=O)N2CCc3cc(OC)c(OC)cc3C2COc2ccc3c(C)cc(=O)oc3c2)cc1OCC (stereo not given)	·	·	–	–	·
COc1ccc(/C=C2\CCCC3C2=NN(C(=O)CSc2ncn[nH]2)C3c2ccc(OC)cc2)cc1 (stereo not given)	–	–	–	–	–
O=C(Nc1ccnn1C1CCN(Cc2ccccc2)CC1)c1ccccc1Cl	–	–	–	–	–
Cc1ccc(NC(=O)Cn2cnc3c(nnn3Cc3ccc(F)cc3)c2=O)cc1	–	–	–	–	–
CCC(CC)C(=O)N(c1ccc(F)cc1)C1C=CS(=O)(=O)C1 (stereo not given)	–	–	–	–	73
C=CCSc1nc2sc(C)c(C)c2c(=O)n1CC=C	–	–	–	–	–
CNCc1c(OCc2ccccc2)ccc2ccccc12	–	–	–	–	79
O=C(CCCCCN1C(=O)c2ccccc2C1=O)Nc1ccccc1F	–	–	–	–	–
